Source: PubChem BioAssay
Several values for one entry are separate records, joined by “and”; a condition that tells them apart may be missing. Equal entries are not always repeated. Activity calls are given as the source filed them. Unless noted, no stated cut-off is given here; in the data, active means inhibition above about 42%; inactive means the rest.

Assays:
[1] = molecular target: Nuclear receptor coactivator 3 (Homo sapiens) (UniProt Q9Y6Q9); assay: SRC3 coactivator transcriptional activity inhibitors, confirmation, cell-based, luminescence, quadruplicate (AID 588792;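 active means mean inhibition over 43.08%, the solvent-only control mean plus 3 SD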;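 further: 0% = DMSO treated cells and 100% = gossypol at 36 µM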); conditions: HEK293 GAL4-SRC3 luciferase reporter, at 3.6 µM, active compounds read high
Sequence of Nuclear receptor coactivator 3 (Homo sapiens) (Q9Y6Q9 whole entry, looked up, the tested form may be a part): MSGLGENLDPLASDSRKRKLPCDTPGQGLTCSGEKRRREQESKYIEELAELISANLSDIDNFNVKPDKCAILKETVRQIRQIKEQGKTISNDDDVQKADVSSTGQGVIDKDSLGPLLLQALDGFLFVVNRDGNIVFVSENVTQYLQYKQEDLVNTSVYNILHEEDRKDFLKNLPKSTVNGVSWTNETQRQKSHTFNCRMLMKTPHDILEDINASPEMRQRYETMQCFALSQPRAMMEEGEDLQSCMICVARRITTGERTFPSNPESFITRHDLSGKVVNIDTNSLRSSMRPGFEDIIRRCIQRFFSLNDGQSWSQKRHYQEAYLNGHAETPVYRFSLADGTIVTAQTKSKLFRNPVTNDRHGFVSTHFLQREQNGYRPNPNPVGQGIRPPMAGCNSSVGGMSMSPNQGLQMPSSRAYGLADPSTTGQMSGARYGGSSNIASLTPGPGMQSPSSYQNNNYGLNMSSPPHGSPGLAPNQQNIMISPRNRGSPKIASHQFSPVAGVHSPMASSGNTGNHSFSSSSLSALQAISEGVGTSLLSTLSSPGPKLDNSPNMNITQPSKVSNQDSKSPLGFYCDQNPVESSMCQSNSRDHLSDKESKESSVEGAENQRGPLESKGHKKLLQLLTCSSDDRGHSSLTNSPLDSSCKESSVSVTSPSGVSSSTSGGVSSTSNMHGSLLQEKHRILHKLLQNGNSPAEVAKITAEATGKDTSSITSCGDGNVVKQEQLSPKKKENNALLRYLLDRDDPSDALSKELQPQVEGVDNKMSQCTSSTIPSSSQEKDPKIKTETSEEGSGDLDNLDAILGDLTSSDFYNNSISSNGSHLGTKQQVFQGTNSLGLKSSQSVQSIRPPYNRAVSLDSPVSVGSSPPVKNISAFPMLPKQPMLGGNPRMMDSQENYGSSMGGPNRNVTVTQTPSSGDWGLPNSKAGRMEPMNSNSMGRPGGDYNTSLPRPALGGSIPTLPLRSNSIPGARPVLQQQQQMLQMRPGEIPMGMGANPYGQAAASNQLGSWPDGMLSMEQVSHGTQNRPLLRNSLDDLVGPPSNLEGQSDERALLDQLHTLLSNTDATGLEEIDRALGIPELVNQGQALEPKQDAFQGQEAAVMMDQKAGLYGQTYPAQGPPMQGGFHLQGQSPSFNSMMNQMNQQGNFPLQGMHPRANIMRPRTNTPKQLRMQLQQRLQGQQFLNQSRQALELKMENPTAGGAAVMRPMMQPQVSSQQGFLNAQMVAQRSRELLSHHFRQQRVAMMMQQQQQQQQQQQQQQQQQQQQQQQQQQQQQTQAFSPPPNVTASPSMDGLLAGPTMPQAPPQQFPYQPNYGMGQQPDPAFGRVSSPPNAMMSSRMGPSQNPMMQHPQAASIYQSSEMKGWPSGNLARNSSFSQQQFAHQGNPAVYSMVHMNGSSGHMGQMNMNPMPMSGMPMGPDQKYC

[2] = test system: transactivating tegument protein VP16 (Human herpesvirus 1), Gal4-VP16 luciferase reporter; assay: VP16 transactivation inhibitors, counter-screen for SRC3 inhibitor project, cell-based, luminescence, high throughput (AID 588794; in the data active means inhibition above about 30%); conditions: mammalian cells, VP16-driven luciferase reporter luminescence; at 3.6 µM; active compounds read high
[3] = StAR promoter reporter inhibitors, counter-screen for LRH-1 inverse agonist project, cell-based, luminescence, high throughput (AID 651611; in the data active means inhibition above about 28%); conditions: StAR promoter luciferase reporter counterscreen, at 3.6 µM, active compounds read high
[4] = molecular target: Nuclear receptor subfamily 5 group A member 2 (Homo sapiens) (UniProt O00482); assay: LRH-1 (NR5A2) inverse agonists, retest, confirmation, cell-based, luminescence (AID 651613); conditions: cell-based LRH-1 luciferase reporter, inverse agonism; at 3.6 µM; active compounds read high;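 further: HEK293T cells co-transfected with LRH-1 and StAR promoter luciferase reporter; 0% = vehicle wells and 100% = parental cells lacking receptor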
Sequence of Nuclear receptor subfamily 5 group A member 2 (Homo sapiens) (O00482 whole entry, looked up): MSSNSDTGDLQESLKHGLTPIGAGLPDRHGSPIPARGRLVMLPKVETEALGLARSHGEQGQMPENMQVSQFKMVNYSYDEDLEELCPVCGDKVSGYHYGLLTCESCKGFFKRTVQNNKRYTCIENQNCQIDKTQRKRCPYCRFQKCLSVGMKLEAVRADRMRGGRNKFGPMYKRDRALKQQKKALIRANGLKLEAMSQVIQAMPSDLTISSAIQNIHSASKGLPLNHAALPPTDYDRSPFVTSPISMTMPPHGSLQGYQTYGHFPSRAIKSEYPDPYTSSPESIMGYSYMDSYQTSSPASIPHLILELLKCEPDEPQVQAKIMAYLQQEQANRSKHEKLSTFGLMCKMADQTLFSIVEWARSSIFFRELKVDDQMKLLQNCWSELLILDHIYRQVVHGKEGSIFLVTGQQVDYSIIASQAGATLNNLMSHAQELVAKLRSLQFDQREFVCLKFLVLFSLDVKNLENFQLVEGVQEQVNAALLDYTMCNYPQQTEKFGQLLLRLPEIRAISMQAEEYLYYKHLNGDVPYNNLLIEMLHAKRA

[5] = molecular target: Steroidogenic factor 1 (Homo sapiens) (UniProt Q13285); assay: SF1 (NR5A1) inverse agonists, counter-screen for LRH-1 inverse agonist project, cell-based, luminescence, high throughput (AID 651614; in the data active means inhibition above about 44%;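 further: cells cotransfected with StAR promoter reporter and SF1 expression vector; 0% = vehicle on cells with receptor and 100% = vehicle on cells lacking receptor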); conditions: cell-based SF1 luciferase reporter, at 3.6 µM, active compounds read high
Sequence of Steroidogenic factor 1 (Homo sapiens) (Q13285 whole entry, looked up, the tested form may be a part): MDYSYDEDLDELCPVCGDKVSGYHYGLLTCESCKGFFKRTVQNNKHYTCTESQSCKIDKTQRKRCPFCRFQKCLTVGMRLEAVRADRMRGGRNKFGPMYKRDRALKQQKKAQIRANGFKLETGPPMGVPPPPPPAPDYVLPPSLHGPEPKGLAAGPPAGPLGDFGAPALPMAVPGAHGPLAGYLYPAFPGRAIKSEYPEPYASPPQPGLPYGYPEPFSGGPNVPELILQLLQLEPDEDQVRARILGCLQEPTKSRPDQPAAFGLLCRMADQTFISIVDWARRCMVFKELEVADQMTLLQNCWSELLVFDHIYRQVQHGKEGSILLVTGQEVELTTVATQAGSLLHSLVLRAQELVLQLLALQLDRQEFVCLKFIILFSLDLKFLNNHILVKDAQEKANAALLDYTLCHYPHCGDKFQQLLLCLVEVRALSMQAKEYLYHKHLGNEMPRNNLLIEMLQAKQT

[6] = VP16 transactivation reporter inhibitors, counter-screen for LRH-1 inverse agonist project, cell-based, luminescence, high throughput (AID 651615; in the data active means inhibition above about 33%); conditions: Gal4-VP16 luciferase reporter cells, at 3.6 µM, active compounds read high
[7] = test system: transactivating tegument protein VP16 (Human herpesvirus 1); assay: VP16 transactivation reporter inhibitors, counter-screen for SRC2 inhibitor project, cell-based, luminescence, single concentration (AID 652007; in the data active means inhibition above about 36%); conditions: cell-based VP16 transactivation luciferase reporter, at 8.9 µM, active compounds read high
[8] = molecular target: Nuclear receptor coactivator 2 (Homo sapiens) (UniProt Q15596); assay: SRC2 coactivator transcriptional activity inhibitors, confirmation, cell-based, luminescence, HEK293, triplicate (AID 652008;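 active means mean inhibition above 46.5%, the solvent-only control mean plus 3 SD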;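 further: 0% = DMSO-treated cells and 100% = Gossypol at 36 µM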); conditions: HEK293 GAL4-SRC2 luciferase reporter, at 8.9 µM, active compounds read high
Sequence of Nuclear receptor coactivator 2 (Homo sapiens) (Q15596 whole entry, looked up, the tested form may be a part): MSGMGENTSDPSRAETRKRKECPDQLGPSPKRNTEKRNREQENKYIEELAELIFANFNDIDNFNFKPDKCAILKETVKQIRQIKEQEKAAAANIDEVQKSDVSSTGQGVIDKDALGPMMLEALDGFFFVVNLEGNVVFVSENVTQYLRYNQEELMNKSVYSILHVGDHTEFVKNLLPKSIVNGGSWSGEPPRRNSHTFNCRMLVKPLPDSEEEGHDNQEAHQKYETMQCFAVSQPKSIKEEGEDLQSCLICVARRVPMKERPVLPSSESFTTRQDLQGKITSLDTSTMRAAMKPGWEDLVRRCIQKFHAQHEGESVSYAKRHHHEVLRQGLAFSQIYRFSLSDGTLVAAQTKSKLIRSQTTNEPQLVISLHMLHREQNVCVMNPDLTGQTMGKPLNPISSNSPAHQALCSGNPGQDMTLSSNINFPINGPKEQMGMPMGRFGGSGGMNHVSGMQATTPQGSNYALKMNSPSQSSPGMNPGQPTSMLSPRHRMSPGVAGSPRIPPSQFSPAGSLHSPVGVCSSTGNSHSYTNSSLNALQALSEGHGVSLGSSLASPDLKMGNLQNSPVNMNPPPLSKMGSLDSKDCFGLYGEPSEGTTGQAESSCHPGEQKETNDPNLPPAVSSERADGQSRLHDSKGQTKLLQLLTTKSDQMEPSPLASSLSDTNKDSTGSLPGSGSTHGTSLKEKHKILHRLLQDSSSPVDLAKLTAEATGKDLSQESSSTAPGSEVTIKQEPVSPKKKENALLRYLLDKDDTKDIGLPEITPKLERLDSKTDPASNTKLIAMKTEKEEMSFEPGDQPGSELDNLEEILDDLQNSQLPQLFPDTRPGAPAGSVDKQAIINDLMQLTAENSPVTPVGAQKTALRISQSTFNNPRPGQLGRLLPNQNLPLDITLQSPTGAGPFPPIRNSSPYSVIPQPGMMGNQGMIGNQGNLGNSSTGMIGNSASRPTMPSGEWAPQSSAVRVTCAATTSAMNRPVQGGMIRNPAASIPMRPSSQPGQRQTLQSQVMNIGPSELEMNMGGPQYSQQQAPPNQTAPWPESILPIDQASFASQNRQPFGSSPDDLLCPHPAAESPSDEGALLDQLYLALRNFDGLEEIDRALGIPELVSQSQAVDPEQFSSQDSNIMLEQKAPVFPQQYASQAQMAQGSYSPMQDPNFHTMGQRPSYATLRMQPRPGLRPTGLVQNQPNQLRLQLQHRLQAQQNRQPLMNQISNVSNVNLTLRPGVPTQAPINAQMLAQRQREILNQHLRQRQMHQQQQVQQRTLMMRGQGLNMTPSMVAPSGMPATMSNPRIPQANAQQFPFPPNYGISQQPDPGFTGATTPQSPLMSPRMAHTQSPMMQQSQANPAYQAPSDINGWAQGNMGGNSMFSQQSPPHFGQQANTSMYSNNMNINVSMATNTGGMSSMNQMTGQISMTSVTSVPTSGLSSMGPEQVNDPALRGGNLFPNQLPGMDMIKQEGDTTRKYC

Measured: inhibition

Cc1ccc(OCCN2CCN(c3ncnc4sc(C)c(C)c34)CC2)cc1
inactive: [1] 4.63%
active: [2] 39.1% | [3] 34.8% | [4] 56.1% | [5] 61.3% | [6] 53.9%

CCCC(=O)NC(c1ccc(N(C)C)cc1)c1ccc2cccnc2c1O (centres undefined)
active: [1] 78.2% | [2] 77% | [3] 91.9% | [4] 104% | [5] 91.3% | [6] 89.2%

Cc1ccc(NC(=O)c2cc(Cl)ccc2[N+](=O)[O-])cc1C
inactive: [1] 27.3% | [2] 18.5% | [3] 16.6% | [4] 36.5% | [5] 34.6% | [6] 19.6%

CCN(CC)c1ccc(/C=N/NC(=O)c2cccc(S(=O)(=O)N3CCOCC3)c2)c(O)c1
active: [1] 60% | [2] 61.7% | [3] 79.2% | [4] 96.4% | [5] 82.6% | [6] 64.8%

COc1ccc(C(=O)C2CCCN(Cc3cccn3-c3ccc(Cl)cn3)C2)c(OC)c1 (centres undefined)
active: [4] 47.7% | [5] 47.4% | [6] 41.2%
inactive: [1] 17.1% | [2] 25.5% | [3] 19%

Cc1ccc(C(=O)Nc2sc3c(c2C(=O)O)CCC(C)C3)o1 (centres undefined)
inactive: [1] 28%
active: [2] 68.3% | [3] 53.4% | [4] 89.5% | [5] 85.8% | [6] 77%

C[n+]1c2n(c3ccccc31)N=C(c1ccc(-c3ccccc3)cc1)CS2
inactive: [1] 36.6%
active: [2] 52.8% | [3] 32.7% | [4] 87.7% | [5] 78.2% | [6] 72.8%

COC1C(=O)CCC2(CO2)C1(O)C1(C)OC1CC=C(C)C (centres undefined)
inactive: [1] 39.3% | [5] 39.6%
active: [2] 40.8% | [3] 33.8% | [4] 43% | [6] 42%

CCC(C)Nc1nc(-c2ccccn2)nc2ccccc12 (centres undefined)
active: [3] 45.6% | [4] 67.2% | [5] 78.3% | [6] 42.9%
inactive: [1] 3.88% | [2] 11.9%

COc1cc2c(c(OC)c1OC)-c1ccc(SC)c(=O)cc1C(NC=O)CC2 (centres undefined)
inactive: [2] 15.7%
active: [1] 44.5% | [3] 67% | [4] 65.8% | [5] 69.7% | [6] 54.5%

CCOC(=O)c1c2c(n(-c3ccc(OC)cc3)c1C)C(=O)C(=O)c1ccccc1-2
active: [1] 45.9% | [2] 33.8% | [3] 63% | [4] 66.5% | [5] 63.8% | [6] 50.3%

CCOC(=O)C1=Nc2ccccc2C1=[N+]=[N-]
active: [2] 46% | [4] 53.3% | [5] 45.2% | [6] 53.2%
inactive: [1] 35.7% | [3] 14.1%

Cc1cc(Br)c(OCc2ccc(C(=O)N/N=C/c3ccc[nH]3)cc2)c(Br)c1
active: [1] 51.8% | [2] 71.7% | [3] 76.5% | [4] 101% | [5] 88.5% | [6] 85.5%

CN(CCOc1ccc(Cl)cc1)C(=O)c1cccc(S(=O)(=O)N2CCN(c3ccc(F)cc3)CC2)c1
active: [2] 41.2% | [4] 60.9% | [5] 63.8% | [6] 53.2%
inactive: [1] 24.4% | [3] 24.3%

Cc1ccc(CSC(Nc2ccc(F)cc2)=C(C#N)C#N)cc1
inactive: [1] 4.71% | [2] 28.5% | [3] 19.4% | [7] 12.8% | [8] 31.9%
active: [4] 59.8% | [5] 59.9% | [6] 45%

Cc1ccccc1C(=O)N/N=C/c1ccc([N+](=O)[O-])s1
active: [3] 46.1% | [4] 73.2% | [5] 65% | [7] 64.2% | [8] 63.1%
inactive: [1] 6.45% | [2] 8.35% | [6] 24.8%

CCOc1ccc(OCc2ccc(C(=O)NN=Cc3ccc[nH]3)cc2)cc1
inactive: [1] 38.9%
active: [2] 78.4% | [3] 76.2% | [4] 104% | [5] 90.6% | [6] 87.1%

CCN1/C(=C\c2ccc3cc(C)ccc3[n+]2CC)Sc2cc(C)c(C)cc21
active: [2] 57.5% | [3] 32.8% | [4] 82.5% | [5] 72.8% | [6] 65.6%
inactive: [1] 34.9%

COc1cc(/C=C/C(=O)c2ccc(C)cc2)ccc1OCC#N
active: [2] 41.2% | [6] 44.4%
inactive: [1] 31.2% | [3] 23.6% | [4] 29.3% | [5] 36.5% | [7] 28% | [8] 29.4%

CCN(C(C)=O)c1cnc(C=NNC(N)=S)c2ccccc12
active: [3] 78.7% | [4] 75.7% | [5] 69.5% | [6] 69.3%
inactive: [1] 39.5% | [2] 29.1%

COc1ccc2c(c1OC)C(=O)N1c3ccccc3C(=O)N(c3ccccc3F)C21 (centres undefined)
inactive: [1] 17.7% | [2] 10.7% | [6] 16.9%
active: [3] 53.5% | [4] 48.5% | [5] 54.1%

Cc1ccc(C(=O)C[n+]2cc(-c3ccc(C)cc3)n3c2CCCCC3)cc1
active: [2] 53.5% | [3] 38% | [4] 80.2% | [5] 75.7% | [6] 70.4%
inactive: [1] 25.2%

Cc1ccc(NC2=C(N3CCCCC3)C(=O)c3ccccc3C2=O)cc1
inactive: [1] -30.8% | [2] -15% | [3] -37.9% | [4] 12.3% | [5] -5.93% | [6] -11.3%

C=C1C(=O)[C@]23C[C@H]1CCC2[C@@]1(C)C(C[C@@H]3O)[C@](C)(C(=O)OC)CC[C@@H]1OC(C)=O (some centres undefined)
active: [1] 62.7% | [2] 44.9% | [3] 61.7% | [4] 70.7% | [5] 80.6% | [6] 76.2% | [7] 83.2% | [8] 99%

O=S(=O)(NCC1CCCO1)c1ccc(-c2ccc(S(=O)(=O)NCC3CCCO3)cc2)cc1 (centres undefined)
active: [2] 41.9% | [4] 69.5% | [5] 61.2% | [6] 56.7%
inactive: [1] 9.93% | [3] 24.6%

CCCCCCCCCCCCCCCC[n+]1ccccc1
inactive: [1] 16.6% | [2] 25.1% | [3] 23.1% and 10.5% | [7] 13.5% | [8] -2.51%
active: [4] 47.2% and 54.5% | [5] 57.7% and 48.1% | [6] 52.6% and 48.9%

CC(C)N(c1ccccc1)c1ccc(NC(=O)CCl)cc1
inactive: [1] 29.3% | [2] -9.17% | [6] -7.77% | [7] 17.1% | [8] 33.1%
active: [3] 32.8% | [4] 72.4% | [5] 60.9%

O=C(N/N=C/c1c(O)ccc2ccccc12)c1[nH]ncc1Br
active: [1] 58.8% | [2] 53.9% | [3] 77.2% | [4] 95.8% | [5] 83.8% | [6] 73.6%

COc1ccc(-n2c(-c3ccc(Cl)cc3)c[n+]3c2CCc2ccccc2-3)cc1
inactive: [1] 16.3%
active: [2] 45.2% | [3] 30.1% | [4] 79.2% | [5] 69.1% | [6] 70.5%

O=C(Nc1ccccc1)Nc1cc(OCC(F)(F)F)cc(OCC(F)(F)F)c1
inactive: [1] 21.7% | [2] 20.5% | [3] 22.9%
active: [4] 71.3% | [5] 54.7% | [6] 54.3%

COc1ccc(-c2n(CC(=O)OC3CC(C)CCC3C(C)C)c3ccccc3[n+]2C)cc1 (centres undefined)
active: [1] 57.5% | [2] 61.3% | [3] 59.1% | [4] 110% | [5] 79.5% | [6] 92.9%

CC(=O)Nc1ccc(Oc2sc(C(=O)c3ccccc3)c(N)c2C#N)cc1
active: [3] 35.8% | [4] 70.9% | [5] 66.7%
inactive: [1] 20.5% | [2] -3.87% | [6] 7.59% | [7] 14.6% | [8] 32.6%

C/C(=N\NC(N)=S)C12CC3CC(CC(C3)C1)C2
active: [2] 32.8% | [4] 66.1% | [5] 71.4% | [6] 48.1%
inactive: [1] 41.6% | [3] 20.4% | [7] 9.52% | [8] 26.9%

COc1ccc(-c2c[n+](CC(=O)OC3CC(C)CCC3C(C)C)c3n2CCC3)cc1 (centres undefined)
active: [2] 42.1% | [4] 95.2% | [5] 62.6% | [6] 56.7%
inactive: [1] 22.9% | [3] 20.9%

COc1cc(C)c(Br)cc1S(=O)(=O)NCc1ccncc1
inactive: [1] 9.21% | [3] 14.3% | [5] 38.5%
active: [2] 30.9% | [4] 49% | [6] 38%

Cc1ccc(S(=O)(=O)/C(=C/Cl)NC(=O)c2ccccc2)cc1
active: [3] 42.9% | [4] 57.7% | [5] 51.5% | [6] 38.8% | [7] 38.9% | [8] 60.8%
inactive: [1] 26% | [2] 26.9%

O=C(Nc1sc2c(c1C(=O)O)CCCCC2)c1ccccc1
inactive: [1] -1.12% | [2] 24.2% | [3] 1.22%
active: [4] 57% | [5] 59% | [6] 53.1%

CCNc1nc(NC(C)(C)C)nc(SC(C(C)=O)C(C)=O)n1
active: [2] 32% | [3] 60.2% | [4] 72.4% | [5] 64.2% | [6] 49.4%
inactive: [1] 23.3%

S=C(NCCCc1cnc[nH]1)NCCCN(Cc1ccc(Cl)cc1)c1ccc(Br)cn1
active: [1] 83.9% | [2] 57.4% | [3] 91.2% | [4] 102% | [5] 96.4% | [6] 82.4% | [8] 51.4%
inactive: [7] -0.33%
